Sampled rows, rich in hits. Any-hit rate of the full collection: about 7.9%.
LASV entry inh = inhibitors of Lassa virus binding or cell entry | actives 1.2% (n = 300,000) | Potency, µM (titrated, usually from 37.9 µM), most hits filed as inhibitors | Lassa virus pseudotype entry inhibition, cell reporter | AID 540256; calls by dose curve; tested in HEK293 cells; also: nearly all actives have a fitted effect of over 50% in size
HCMV inh = inhibitors of human cytomegalovirus; HFF cells, HCMV-luciferase reporter, 72 h; hits give low values; activity change, negative = inhibition, % at 57.5 µM; actives 4.5% (n = 410,000); AID 1259415; in the data active = activity change below about -60%; inconclusive = no clear call, values can overlap the other calls; inactive = above about -39%
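HFF cells seeded 16 h at 37C, treated with compounds, infected with luciferase-reporter HCMV at MOI 1 PFU/cell; luciferase read at 72 h post infection, normalized to buffer-only and Salinomycin controls.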
FMDV inh = blocks foot and mouth disease virus. actives 1.2% (n = 410,000). Potency, µM (top dose mostly 57.9 µM), most hits filed as inhibitors. AID 1159524. FMDV antiviral cell-based qHTS; calls by dose curve; tested in HEK293T cells; also: read-out not given here; nearly all actives have a fitted effect of over 45% in size
HCV inh = blocks hepatitis C virus; AID 651820; Potency, µM (titrated, usually from 41.8 µM), usual class: inhibitors; Huh7.5.1 HCVcc-Cre infection, luciferase reporter, 44 h; actives 3.4% (n = 340,000); active = well fitted inhibition curve with a large enough effect; inconclusive = small, poorly fitted or top-dose-only effect, or another doubt; inactive = no such curve, though single readings can be large or run the other way
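Reporter virus HCVcc-Cre (~0.5 moi) infects cells exposed to compound; seeding density 1,000 cells/well with 4 h settling beforehand. Luminescence, 15 sec read, taken 44 h post-infection following a 15 min RT substrate incubation.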
Marburg entry inh = blocks Marburg virus binding to or entry into cells | Marburg virus pseudotyped entry inhibition, cell reporter | Potency, µM (doses to about 37.8 µM), actives largely listed as inhibitors | actives 1.8% (n = 300,000) | AID 540276; calls by dose curve; tested in HEK293 cells
Large screens that a line does not name were inactive; ! = not active in a repeat.

Cc1cnc(NC(=O)c2cccc(S(=O)(=O)N3CC(C)OC(C)C3)c2)s1 (stereo not drawn)	FMDV inh inconclusive, HCV inh 11µM (no result: LASV entry inh, Marburg entry inh)
O=C(C[n+]1ccc(-c2cc(C(=O)Nc3cccc(C(F)(F)F)c3)c3ccccc3n2)cc1)c1cccc([N+](=O)[O-])c1	HCMV inh -66.3, FMDV inh inconclusive, HCV inh 12.6µM, Marburg entry inh inconclusive
c1ccc(-c2nc(N3CCCCCC3)c3ccccc3n2)nc1	LASV entry inh 4µM, HCMV inh -99, FMDV inh 25µM, HCV inh 1.6µM, Marburg entry inh inconclusive
CCCNC(=O)OC[C@H]1O[C@H](CCO/N=C(\C)CCN2CCCCc3nc(C)c(C)cc32)C=C[C@@H]1Oc1ccc(OC)cc1	none (no result: LASV entry inh, HCMV inh, FMDV inh, HCV inh)
COc1ccc(NC(=O)CSC2=Nc3ccccc3N=C(c3ccc(F)cc3)C2)cc1OC	HCMV inh -102, FMDV inh inconclusive (no result: HCV inh, Marburg entry inh)
CC(C)(C)NC(=O)C(c1ccc(O)cc1)N(C(=O)CCC(=O)Nc1nccs1)c1ccc(F)cc1 (stereo not drawn)	LASV entry inh inconclusive, Marburg entry inh 2.2µM
Cc1cccc(C(=O)NCC(=O)OCc2cc(=O)n3nc(C4CCCCC4)sc3n2)c1	none (no result: HCV inh, Marburg entry inh)
C[C@]12CC[C@@H]3c4cc(O)c(O)cc4CC[C@H]3[C@@H]1CC[C@@H]2O	HCV inh 13µM (no result: LASV entry inh, Marburg entry inh)
CCCC1(C(=O)OCC)NC(c2ccco2)C2C(=O)N(C)C(=O)C21 (stereo not drawn)	none
Cc1cc(C(=O)NC2CCCc3c2cnn3-c2ccc(C(C)(C)C)cc2)n[nH]1 (stereo not drawn)	HCMV inh inconclusive, FMDV inh inconclusive, HCV inh 11µM (no result: LASV entry inh, Marburg entry inh)
O=C(Nc1ccn(CCCNCc2ccccc2)c(=O)n1)OCc1ccccc1	HCV inh 0.56µM (no result: LASV entry inh, Marburg entry inh)
O=S(=O)(c1ccc(Cl)cc1)N1CCN(c2ncnc3sccc23)CC1	LASV entry inh inconclusive, HCMV inh -69, FMDV inh 14µM, HCV inh inconclusive, Marburg entry inh inconclusive
Oc1c(Cl)cc(Cl)cc1/C=C/c1ccc2cccc(O)c2n1	LASV entry inh inconclusive, HCV inh inconclusive, Marburg entry inh inconclusive
CC(C)C(=O)Nc1nnc(S(=O)(=O)N(C)Cc2ccc(F)cc2)s1	HCMV inh inconclusive (no result: HCV inh, Marburg entry inh)
N#Cc1ccccc1OCc1cccc(S(=O)(=O)N2CCOCC2)c1	none (no result: LASV entry inh, Marburg entry inh)
Cc1[nH]c2ccccc2c1/C=N/Nc1nc(Nc2ccc(F)cc2)nc(N2CCOCC2)n1	HCV inh 8.9µM!, Marburg entry inh inconclusive
Cn1cc(CN2CCCC(CO)(Cc3ccccc3)C2)c2ccccc21 (stereo not drawn)	LASV entry inh inconclusive, HCMV inh inconclusive, FMDV inh inconclusive, HCV inh inconclusive, Marburg entry inh 1µM
COC(=O)c1cc2sccc2n1Cc1nc(-c2ccc(C)cc2)oc1C	Marburg entry inh inconclusive (no result: LASV entry inh, HCV inh)
Cc1nc2ccc3nc(NC(=O)c4ccc5c(c4)OCCO5)sc3c2s1	LASV entry inh inconclusive, HCMV inh -106, HCV inh inconclusive
O=C(Nc1cccc(/C=C/c2nc3ccccc3c(=O)[nH]2)c1)c1ccccc1Cl	HCV inh 5µM (no result: LASV entry inh, Marburg entry inh)
C[C@@H]1CN([C@H](C)CO)C(=O)c2cc(NC(=O)Nc3ccc(C(F)(F)F)cc3)ccc2O[C@H]1CN(C)Cc1ccc(Cl)c(Cl)c1	HCMV inh -97 (no result: LASV entry inh, Marburg entry inh)
CN(C)CCN(C)Cc1ccccc1Sc1cccc2ccccc12	LASV entry inh inconclusive, HCMV inh -75, FMDV inh inconclusive, HCV inh 11µM, Marburg entry inh inconclusive
CCc1cc2c(=O)c(-c3ccc4c(c3)OCCO4)c(C)oc2cc1OS(C)(=O)=O	LASV entry inh inconclusive, HCMV inh -63, FMDV inh inconclusive, HCV inh inconclusive, Marburg entry inh inconclusive
CCN(CC)S(=O)(=O)c1ccc(C)c(NC(=O)/C=C/c2cccs2)c1	LASV entry inh inconclusive, FMDV inh inconclusive, HCV inh 10µM, Marburg entry inh inconclusive
COc1ccc(C(=O)NCC2Cc3cccc(-c4ccc(S(C)(=O)=O)cc4)c3O2)c(OC)n1 (stereo not drawn)	none (no result: LASV entry inh, HCMV inh, HCV inh, Marburg entry inh)
CC1CCc2onc(C(=O)N3CCN(c4ccc(F)cc4)CC3)c2C1 (stereo not drawn)	none (no result: HCV inh, Marburg entry inh)
O=C(Nc1ccn(CCCNCc2ccc3c(c2)OCO3)c(=O)n1)OCc1ccccc1	HCV inh 10µM (no result: LASV entry inh, Marburg entry inh)
O=C(/C=C\c1ccccc1[N+](=O)[O-])Nc1ccccc1	none (no result: LASV entry inh, Marburg entry inh)
CCOC(=O)CSc1nc2ccc(N3CCOCC3)cc2c(=O)n1Cc1ccc2c(c1)OCO2	HCV inh 4µM (no result: LASV entry inh, HCMV inh, FMDV inh, Marburg entry inh)
CCNC(=O)CN(c1ccccc1)S(=O)(=O)c1ccc(Cl)cc1	none
Cc1ccccc1Nc1nc(N)nc(CN(C)c2ccccc2)n1	none
CCOc1ccccc1NC(=S)Nc1ccc(S(N)(=O)=O)cc1	none
COc1ccc(OC)c([C@H]2C(C(=O)c3sc(C)nc3C)=C(O)C(=O)N2CCN2CCOCC2)c1	none (no result: LASV entry inh, HCMV inh, FMDV inh, HCV inh)
NS(=O)(=O)c1ccc(CCNC(=O)c2cc(-c3ccc(Br)cc3)nc3ccccc23)cc1	HCMV inh -88, HCV inh inconclusive (no result: LASV entry inh, Marburg entry inh)
COC(=O)CN1C(=O)C(O)(CC(=O)c2ccc(Br)cc2)c2ccccc21 (stereo not drawn)	HCMV inh -62 (no result: LASV entry inh, Marburg entry inh)
COc1ccc(N(CN2C(=O)[C@@H]3[C@@H](C2=O)[C@H]2C=C[C@@H]3C2)C(=O)c2ccco2)cc1	none (no result: LASV entry inh, HCMV inh, FMDV inh, HCV inh)
O=C(Nc1ccc(Oc2cccc(C(F)(F)F)c2)nc1)c1cccs1	HCMV inh -61, FMDV inh inconclusive, HCV inh inconclusive, Marburg entry inh inconclusive
Cc1ccc(C(=O)N/C(=C/c2cccc([N+](=O)[O-])c2)C(=O)NCC2CCCO2)cc1 (stereo not drawn)	none (no result: LASV entry inh, Marburg entry inh)
O=[N+]([O-])c1ccccc1S(=O)(=O)N(CC1CO1)c1ccccc1 (stereo not drawn)	none
O=C(Nc1ccc(NC(=O)c2cccs2)cc1Cl)c1ccco1	none
CN(c1ccccc1)S(=O)(=O)c1cccc(NC(=O)c2cc(=O)c3ccccc3o2)c1	LASV entry inh inconclusive, HCMV inh -66, FMDV inh 32µM, HCV inh 11µM, Marburg entry inh 13µM
O=C(CN1C(=O)/C(=C\c2cccc(Cl)c2)Sc2ccccc21)NCCCN1CCOCC1	HCV inh inconclusive (no result: LASV entry inh, Marburg entry inh)
Cc1ccc(NS(=O)(=O)c2cccc(C(=O)Nc3cccnc3)c2)c(C)c1	LASV entry inh inconclusive, FMDV inh inconclusive, HCV inh inconclusive, Marburg entry inh inconclusive
O=C(CN1C(=O)COc2ccccc21)NCCCN1CCOCC1	none
Nc1ncnc(N)c1NC(=O)c1ccccc1	HCMV inh -101 (no result: LASV entry inh, FMDV inh, HCV inh, Marburg entry inh)
CC(NS(=O)(=O)c1ccc2[nH]c(=O)c(=O)[nH]c2c1)C(=O)O (stereo not drawn)	HCMV inh -92
CCOc1ccccc1C(=O)NCc1ccc2c(c1)CCN2C(C)=O	none (no result: HCV inh, Marburg entry inh)
Cc1oc(-c2ccccc2NC(=O)c2ccccn2)nc1CNC(=O)c1ccc(Oc2ccccc2)o1	none (no result: LASV entry inh, HCMV inh, HCV inh, Marburg entry inh)
N#Cc1ccccc1OCC(=O)Nc1nc(-c2ccccn2)cs1	none (no result: LASV entry inh, HCV inh, Marburg entry inh)
COc1cc(OC)cc(-c2nc3nc(C)c(CCC(=O)Nc4ccc(F)cc4F)c(C)n3n2)c1	none (no result: HCV inh)
COc1ccc(C2C(C#N)=C(N)Oc3c2ccc2cccnc32)cc1OC (stereo not drawn)	LASV entry inh inconclusive, HCMV inh -101, Marburg entry inh inconclusive

Screens from PubChem BioAssay.
